An excerpt weighted towards active compounds, which were near 2% of everything screened.
Rango complex inh: Rango-importin beta binding inhibition; Q14974; Rango CFP/YFP FRET sensor + importin beta, 45 min; Potency, µM (top dose mostly 92.2 µM), without a hit: at the highest dose inhibition of complex formation; 340,000 tested, 0.031% active; calls by dose curve;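 also: 0% = DMSO wells and 100% = buffer wells lacking importin beta; nearly all actives have a fitted effect of over 15% in size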
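Inhibition scored from the CFP 486 nm/YFP 530 nm FRET ratio 45 min after adding 0.125 microM importin beta to 50 nM Rango biosensor preincubated 5 min with compound (room temperature, PBS with DTT, Tween-20, BSA). No-importin wells as positive control.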
TDP-43 yeast inh: inhibitors of TDP-43 toxicity in yeast; TDP-43 expressing yeast growth rescue, BacTiter-Glo, 24 h; Potency, µM (doses to about 46.1 µM), for the others: at the highest dose growth rescue (activation), actives largely listed as activators; 410,000 tested, 1.8% active; also: % of control where 0% means no effect; nearly all actives have a fitted effect of over 50% in size
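Yeast cells expressing TDP-43 under galactose induction are exposed to compounds for 24 hr at 30 deg C. BacTiter-Glo luminescence measures growth, so protective compounds score as activators.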
Abeta rescue: compounds reversing amyloid beta toxicity in yeast; yeast expressing A-beta42, growth rescue, OD600, 48 h; response scale: 0% DMSO, 100% iron-clioquinol control; Potency, µM (doses to about 46.1 µM), usual class: activators; 410,000 tested, 0.063% active; AID 1347071; also: nearly all actives have a fitted effect of over 55% in size
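Yeast growth medium received pinned compounds, then yeast cells expressing toxic A-beta were added; plates incubated at 30 C for 48 hr. Growth read as absorbance at 600 nm, normalized to DMSO and equimolar FeCl3 plus clioquinol controls.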
aSyn rescue: rescues yeast growth from alpha-synuclein toxicity. Yeast expressing alpha-synuclein, growth rescue, BacTiter-Glo, 24 h. Potency, µM (highest dose often 46.1 µM), without a hit: top-dose growth rescue (activation), usual class: activators. 370,000 tested, 0.14% active; also: % of control where 0% means no effect; nearly all actives have a fitted effect of over 65% in size
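Galactose-induced alpha-syn yeast (OD600=0.02, raffinose-pregrown) + pinned cpd, 24 hr, 30 deg C; growth by BacTiter-Glo luminescence. Growth restoration scores as activation.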
S-ASM inh: blocks human secretory acid sphingomyelinase; 340,000 tested, 0.006% active; AID 504937; P17405; placental ASM, HMU-PC fluorogenic substrate, 60 min; Potency, µM (series often up to 57.5 µM), without a hit: at the top dose activity change, negative = inhibition, hits mostly inhibitors
Target sequence (P17405 47-631 limits assumed): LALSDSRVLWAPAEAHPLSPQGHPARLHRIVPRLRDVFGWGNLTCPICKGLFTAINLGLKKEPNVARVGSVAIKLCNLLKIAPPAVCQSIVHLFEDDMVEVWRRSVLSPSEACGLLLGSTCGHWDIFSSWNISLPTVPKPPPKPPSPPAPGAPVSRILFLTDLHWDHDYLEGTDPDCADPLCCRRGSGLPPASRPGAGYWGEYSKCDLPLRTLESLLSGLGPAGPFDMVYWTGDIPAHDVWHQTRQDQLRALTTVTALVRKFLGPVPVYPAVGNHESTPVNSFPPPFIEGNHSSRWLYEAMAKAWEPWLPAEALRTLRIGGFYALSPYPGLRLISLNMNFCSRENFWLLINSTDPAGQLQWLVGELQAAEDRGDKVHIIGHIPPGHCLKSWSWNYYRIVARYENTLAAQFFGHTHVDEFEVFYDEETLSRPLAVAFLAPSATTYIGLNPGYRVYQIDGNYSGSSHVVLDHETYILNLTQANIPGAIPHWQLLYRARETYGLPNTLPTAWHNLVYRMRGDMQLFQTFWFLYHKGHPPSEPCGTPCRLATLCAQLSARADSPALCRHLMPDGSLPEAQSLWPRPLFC
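Human placenta-derived ASM preincubated with compound 10 min at room temperature, then reacted with 9 uM (final) fluorogenic HMU-PC substrate for 60 min at 37 C. Stop solution raises pH to 10; fluorescence read at Ex 386/Em 447 nm.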
Rango dissoc inh: inhibition of RanGTP-driven Rango-importin beta dissociation; O95149+P62826; 340,000 tested, 0.071% active; Biochemical FRET Rango-importin beta, RanGTP-induced dissociation; Potency, µM (top dose mostly 46.1 µM), without a hit: at the top dose activity change, negative = inhibition; calls by dose curve; also: % of control where 0% means no effect; nearly all actives have a fitted effect of over 45% in size
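Rango/importin beta premix (0.1/0.25 uM final), PBS + 1 mM DTT + 0.02% Tween-20 + 0.1% BSA; cpd 5 min RT; FRET pre-read; + RanGTP-RCC1 (0.6 uM Ran, 2 mM GTP, 0.2 uM RCC1); 45 min RT; FRET post-read, ex 430, em 486/530 nm.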
Active calls of the source: *; [ ] = dose if it differs, or a comment. Unless noted, calls follow the shape of the dose curve; as a rule, active = well fitted curve in the direction sought with a large enough effect; inconclusive = small, poorly fitted or top-dose-only effect, or another doubt; inactive = no such curve, though single readings can be large; an effect the other way counts as inactive or inconclusive. Potency is read from the fitted curve at half-maximal effect.

What do the screens show for `O=S1OC(c2ccccc2)c2cc(Cl)ccc21` (stereo not given)?
Rango complex inh: 6%; TDP-43 yeast inh: 13µM*; Abeta rescue: inactive; aSyn rescue: -16%; S-ASM inh: 2%; Rango dissoc inh: 9%

How did CCN1CCc2c(sc(NC(=S)NC(=O)c3cccc(F)c3)c2C(N)=O)C1 do in these assays?
aSyn rescue: -3%

What do the screens show for `O=C1OC(c2ccccc2)c2ccccc21` (stereo not given)?
Rango complex inh: 3%; TDP-43 yeast inh: 4%; Abeta rescue: inactive; aSyn rescue: 6%; S-ASM inh: 3%; Rango dissoc inh: -13%

What do the screens show for `O=C1CCCN1CCCNS(=O)(=O)c1cccs1`?
Rango complex inh: inconclusive; TDP-43 yeast inh: 7%; Abeta rescue: inactive; aSyn rescue: -1%; S-ASM inh: 1%; Rango dissoc inh: 0%

Results for CCCCCCCCN1C(=O)[C@H](CC(=O)N2CCN(C(=O)c3ccco3)CC2)C[C@@]2(C(=O)OC)CCCCC=C12 ?
TDP-43 yeast inh: 14µM*; Abeta rescue: inactive; aSyn rescue: 11%

How did S=C1NC(c2cccs2)=CC(c2ccc(Br)cc2)N1 (stereo not given) do in these assays?
Rango complex inh: inconclusive; TDP-43 yeast inh: 20µM*; Abeta rescue: inactive; aSyn rescue: -6%; S-ASM inh: -2%; Rango dissoc inh: -8%

What do the screens show for `COc1cccc(CNC(=O)C2CCCN(c3nn4cc(-c5ccc(C)cc5)nc4s3)C2)c1` (stereo not given)?
TDP-43 yeast inh: 0%; Abeta rescue: inactive

Results for O=[N+]([O-])c1cnc(Sc2ccncn2)s1 ?
Rango complex inh: -2%; TDP-43 yeast inh: inconclusive; Abeta rescue: inactive; aSyn rescue: -71%; S-ASM inh: 2%; Rango dissoc inh: -3%

How did Cc1ccc(NC(=O)CCSc2nnnn2-c2ccc3c(c2)OCO3)cc1C do in these assays?
Rango complex inh: 0%; TDP-43 yeast inh: 18µM*; Abeta rescue: inactive; aSyn rescue: 14%; S-ASM inh: -11%; Rango dissoc inh: 7%

How did O=C(Nc1ccc2c(c1)CCCN2C(=O)c1cccs1)c1ccc(F)c(F)c1 do in these assays?
TDP-43 yeast inh: 25%[9.22 µM]; Abeta rescue: inactive

What do the screens show for `COc1cc(-c2coc3c(C(=O)NCc4ccc(N(C)C)cc4)cccc23)ccc1O`?
TDP-43 yeast inh: 0%; Abeta rescue: inactive; aSyn rescue: 25%

Results for CCOC(=O)c1cnc2ccc(OCC)cc2c1Nc1ccc(OCc2ccccc2Cl)cc1 ?
TDP-43 yeast inh: -4%; Abeta rescue: inactive

How did CCOC(=O)c1ccc(NC(=O)C2CCN(C(=O)N3CC(C)Oc4ccc(C)cc43)CC2)cc1 (stereo not given) do in these assays?
TDP-43 yeast inh: inconclusive; Abeta rescue: inactive

What do the screens show for `Nc1ncnc2c(C3OC(CO)C(O)C3O)c[nH]c12` (stereo not given)?
Rango complex inh: 0%; TDP-43 yeast inh: 3.2µM*; Abeta rescue: inactive; aSyn rescue: 11µM*; S-ASM inh: 3%; Rango dissoc inh: 3%

What do the screens show for `Cc1cc(C)c(Cn2c(CCNC(=O)c3ccco3)nc3ccccc32)c(C)c1`?
TDP-43 yeast inh: 22%; Abeta rescue: inactive

How did COc1ccc(-c2onc(C)c2-c2cscn2)c(O)c1 do in these assays?
Rango complex inh: -2%; TDP-43 yeast inh: 8%; Abeta rescue: inactive; aSyn rescue: -8%; S-ASM inh: 1%; Rango dissoc inh: 0%

How did Cc1nn(C(=O)c2ccc(Cl)cc2)c(C)c1S(=O)(=O)N1CCOCC1 do in these assays?
TDP-43 yeast inh: 14%; Abeta rescue: inactive

What do the screens show for `O=C(COC(=O)COc1ccc(Cl)cc1Br)NC1CCCCCC1`?
Rango complex inh: 4%; TDP-43 yeast inh: 14%; Abeta rescue: inactive; aSyn rescue: 7%; S-ASM inh: -7%; Rango dissoc inh: -26%

How did CCOC(=O)C1=C(CN2CCN(c3ccccc3F)CC2)NC(=O)NC1c1ccc(OC)cc1 (stereo not given) do in these assays?
TDP-43 yeast inh: 0%; Abeta rescue: inactive

What do the screens show for `CCCn1c(N2CCC(Cc3ccccc3)CC2)nc2c1c(=O)[nH]c(=O)n2C`?
Rango complex inh: 0%; TDP-43 yeast inh: 22µM*; Abeta rescue: inactive; aSyn rescue: 17%; S-ASM inh: -20%; Rango dissoc inh: 0%

What do the screens show for `COC(=O)C1CCN(C(=O)COc2cc3sc(C)nc3c3sccc23)CC1`?
Rango complex inh: inconclusive; TDP-43 yeast inh: 20µM*; Abeta rescue: inactive; aSyn rescue: 1%; S-ASM inh: -2%; Rango dissoc inh: -10%

How did O=C1C=C(c2cccc(Cl)c2O)C[C@@H](c2ccc3c(c2)OCO3)C1 do in these assays?
Rango complex inh: inconclusive; TDP-43 yeast inh: 3.5µM*; Abeta rescue: inactive; aSyn rescue: inconclusive; S-ASM inh: -8%; Rango dissoc inh: inconclusive

How did CCN(CC)/[N+]([O-])=N/OCOC(=O)c1ccccc1OC(C)=O do in these assays?
aSyn rescue: 9%

What do the screens show for `CCOC(=O)c1nnc(-c2cccs2)nc1NC(C)C`?
Rango complex inh: -1%; TDP-43 yeast inh: 13µM*; Abeta rescue: inactive; aSyn rescue: 5%; S-ASM inh: -1%; Rango dissoc inh: 12%

How did c1cn2c(NC3CCCCC3)c(-c3ccc(SC4CCCCC4)cc3)nc2cn1 do in these assays?
Rango complex inh: inconclusive; TDP-43 yeast inh: inconclusive; Abeta rescue: inactive; aSyn rescue: 3%; S-ASM inh: inactive; Rango dissoc inh: inconclusive

What do the screens show for `COc1ccc(NC(=O)CSCc2cc(=O)c3cc(C)ccc3[nH]2)cc1`?
TDP-43 yeast inh: 16%; Abeta rescue: inactive

What do the screens show for `C(=N/Nc1nc(-c2ccccc2)cc(-c2ccccc2)n1)/c1cccnc1`?
Rango complex inh: 0%; TDP-43 yeast inh: 14µM*; Abeta rescue: inactive; aSyn rescue: 8%; S-ASM inh: -1%; Rango dissoc inh: 22%

Results for C=CCN(c1ccccc1)S(=O)(=O)c1cccc(C(=O)Nc2ccc(N3CCOCC3)cc2)c1 ?
Rango complex inh: -5%; TDP-43 yeast inh: 14µM*; Abeta rescue: inactive; aSyn rescue: 1%; S-ASM inh: -2%; Rango dissoc inh: -3%

How did Cc1ccc(C)c(NC(=O)N2CCc3ccccc3C2)c1 do in these assays?
Rango complex inh: 0%; TDP-43 yeast inh: 20µM*; Abeta rescue: inactive; aSyn rescue: 3%; S-ASM inh: 1%; Rango dissoc inh: 8%
